Laboratory results taken from PubChem BioAssay.
Active and inactive are the calls of the source. Unless noted, the rule behind the calls is not given here.

How the values were obtained:
[1] = tested on: XIP peptide (Xip251-270) binding; test: XIP fragment 251-270 binding compounds – biochemical, small-molecule microarray, fluorescence 635/667 nm, 0.1 µg/mL protein, primary screen (AID 1182); conditions: fluorescent protein binding, 635 nm, higher = more signal, called active from +8 up or from −8 down
XIP peptide (Xip251-270) = test: compounds binding XIP fragment 251-270 – biochemical, small-molecule microarray, fluorescence 635/667 nm, 0.5 µg/mL protein, primary screen (AID 1183); conditions: fluorescence 635 nm, higher = more signal
[2] = blood-stage malaria parasite viability loss – strain 3D7, DAPI fluorescence, 100 nL, primary screen (AID 1184);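 note: parasites grown inside human red blood cells in medium with human serum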; conditions: P. falciparum 3D7 growth, 3 d, higher = more signal
[3] = molecular target: Homeobox protein Hox-A13 (Mus musculus) (UniProt Q62424); test: disruptors of Hoxa13 oligonucleotide interaction – biochemical, fluorescence polarization, labeled oligonucleotide, primary screen (AID 1185); conditions: Hoxa13:DNA binding, 15 min, higher = more signal, called active from +8 up or from −8 down
[4] = blockers of DNA damage checkpoint Chk1 activation – imaging, HeLa, hydroxyurea, phospho-Chk1 antibody, percent positive cells, primary screen (AID 1186); conditions: hydroxyurea-induced phospho-Chk1 immunofluorescence imaging, higher = more signal
[5] = blockers of DNA damage checkpoint Chk1 activation – imaging, HeLa, hydroxyurea, phospho-Chk1 nuclear intensity, primary screen (AID 1187); conditions: hydroxyurea-induced phospho-Chk1 immunofluorescence imaging, higher = more signal

Sequence of Homeobox protein Hox-A13 (Mus musculus) (Q62424 whole entry, looked up): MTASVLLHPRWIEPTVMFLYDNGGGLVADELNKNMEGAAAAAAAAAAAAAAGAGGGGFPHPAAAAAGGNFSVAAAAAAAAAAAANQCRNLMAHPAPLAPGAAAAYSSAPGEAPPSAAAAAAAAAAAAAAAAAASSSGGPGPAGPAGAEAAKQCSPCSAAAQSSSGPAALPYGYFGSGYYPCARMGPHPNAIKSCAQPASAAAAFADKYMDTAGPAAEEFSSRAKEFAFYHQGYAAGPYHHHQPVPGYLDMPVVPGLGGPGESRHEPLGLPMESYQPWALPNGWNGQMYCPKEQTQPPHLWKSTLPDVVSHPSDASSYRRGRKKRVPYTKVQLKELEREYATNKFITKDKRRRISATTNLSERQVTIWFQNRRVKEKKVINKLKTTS

Compound | composite z-score [1] | composite z-score (XIP peptide (Xip251-270)) | z-score [2] | z-score [3] | z-score [4] | z-score [5]
O=C1N(CCS(=O)(=O)c2ccccc2)Cc2ccccc2C[C@@]12COC(c1ccc(OCCCO)cc1)=N2 | 0.913 (inactive) | 0.82 | -2.05 | -4.6 (inactive) | -1.03 (inactive) | -1.29 (inactive)
COc1ccccc1CN1C(=O)c2ccccc2[C@@]2(Cc3ccccc3N(C3CC3)C2=O)[C@@H]1c1ccc(CO)cc1 | -0.0699 (inactive) | 0.53 | 0.35 | -2.14 (inactive) | 0.315 (inactive) | 0.491 (inactive)
COCCCNC(=O)[C@@]1(Cc2ccccc2)COC(c2ccc(OCCCO)cc2)=N1 | 0.506 (inactive) | 0.811 | -0.723 | -4.31 (inactive) | -0.0447 (inactive) | -0.109 (inactive)
CCCC[C@H]1OB(O)C[C@H]2C1=C(COc1ccccc1)Cn1c(=O)n(-c3ccccc3)c(=O)n12 | 1.9 (inactive) | 0.286 | -0.902 | -7.43 (inactive) | -0.309 (inactive) | -0.247 (inactive)
CN(C)C(=O)[C@@]1(CCC(=O)OC(C)(C)C)N=C(c2ccc(OCCCO)cc2)O[C@H]1c1ccccc1N=[N+]=[N-] | 1.55 (inactive) | 0.825 | -2.36 | -5.33 (inactive) | -0.146 (inactive) | -0.222 (inactive)
COCCOC(=O)N1C(=O)[C@@]2(c3cc(C#CCNC(N)=O)ccc31)[C@H](C(=O)N1CCCCCCC1)[C@H]1C(=O)O[C@H](c3ccccc3)[C@H](c3ccccc3)N1[C@@H]2c1ccc(OCCO)cc1 | 0.0447 (inactive) | 0.28 | -1.77 | -15.8 (active) | -0.0977 (inactive) | -0.64 (inactive)
CCOC(=O)C1=CCC(c2cccc(Cl)c2)O1 (stereo unspecified) | 1.62 (inactive) | 0.183 | -1.25 | -0.834 (inactive) | 0.296 (inactive) | -0.0984 (inactive)
C=C(COC)/C(=C/C[C@@H](OC(=O)c1ccncc1)c1cccc(OCCO)c1)c1cc(C(=O)OC)ccc1OC | 0.658 (inactive) | 0.657 | -2.38 | -4.58 (inactive) | 0.0182 (inactive) | 0.527 (inactive)
COCCCNC(=O)[C@@]1(C)c2ccccc2C(=O)N(c2ccc(C)cn2)[C@H]1c1ccc(CO)cc1 | -0.625 (inactive) | 0.892 | 0.563 | -1.9 (inactive) | 0.228 (inactive) | 0.554 (inactive)
COc1cc2c(cc1OC)CN(C(=O)[C@@H]1[C@H]3C(=O)O[C@H](c4ccccc4)[C@H](c4ccccc4)N3[C@H](c3ccc(O)cc3)[C@@]13C(=O)Nc1ccc(C#CCNC(N)=O)cc13)CC2 | 0.503 (inactive) | -0.0161 | -0.656 | -1.67 (inactive) | 0.259 (inactive) | 0.278 (inactive)
CC(C)NC(=O)[C@@]1(Cc2ccccc2I)c2ccccc2C(=O)N(Cc2ccccc2C(F)(F)F)[C@H]1c1ccc(CO)cc1 | 0.52 (inactive) | 0.815 | -1.09 | -3.19 (inactive) | -0.195 (inactive) | 0.0078 (inactive)
CC(C)(C)N1CC=CC23O[C@@H]4C=CCCOC(=O)C4[C@H]2C(=O)N(CCCO)[C@@H]3C1=O (stereo partly specified) | -0.508 (inactive) | -1.18 | -1.75 | -5.86 (inactive) | -0.0977 (inactive) | -0.102 (inactive)
CC(C)c1ccc(NN2C(C(O)c3ccccn3)C=CC3C(=O)N(c4ccccc4)C(=O)C32)cc1 (stereo unspecified) | 1.17 (inactive) | 0.69 | -0.723 | -4.86 (inactive) | 0.236 (inactive) | 0.375 (inactive)
O=C1OCCC=C[C@H]2OC34C=CCN(Cn5nnc6ccccc65)C(=O)[C@H]3N(CCCCCO)C(=O)[C@@H]4C12 (stereo partly specified) | 0.282 (inactive) | -0.75 | 0.561 | -4.63 (inactive) | 1.09 (inactive) | 1.08 (inactive)
C=CCNC(=O)[C@@H]1[C@H]2C(=O)O[C@H](c3ccccc3)[C@H](c3ccccc3)N2[C@H](c2ccc(O)cc2)[C@@]12C(=O)Nc1ccc(C#CCCO)cc12 | 3.57 (inactive) | 0.693 | -0.37 | -5.14 (inactive) | -0.154 (inactive) | -0.0542 (inactive)
COCCCNC(=O)[C@@H]1c2ccccc2C(=O)N(c2ccc(C)cn2)[C@H]1c1ccc(CO)cc1 | -0.0692 (inactive) | 0.305 | -1.38 | -0.943 (inactive) | -0.106 (inactive) | 0.236 (inactive)
CCOC(=O)C[C@H]1[C@H](OC(=O)c2ccc(C(=O)c3ccccc3)cc2)[C@@H](NC(=O)C2CCCCC2)c2cc(OCCCO)ccc2N1C(=O)Cc1ccc(OC)cc1 | 0.963 (inactive) | 0.242 | -1.12 | -2.28 (inactive) | 0.542 (inactive) | -0.129 (inactive)
C[C@H]1ON(c2ccccc2)[C@@H](c2ccccc2)[C@@H]1C(=O)N1C(=O)OC[C@@H]1c1ccccc1 | -0.222 (inactive) | 0.195 | -0.968 | -2.12 (inactive) | -0.134 (inactive) | -0.154 (inactive)

Compound | composite z-score [1] | composite z-score (XIP peptide (Xip251-270)) | z-score [2] | z-score [3] | z-score [4] | z-score [5]
[N-]=[N+]=Nc1ccccc1C[C@]1(C(=O)NCCN2CCOCC2)N=C(c2ccc(OCCCO)cc2)O[C@H]1c1ccccc1N=[N+]=[N-] | 1.24 (inactive) | 0.682 | -2.21 | -3.22 (inactive) | -1.3 (inactive) | -2.17 (inactive)
COc1ccc([Si](C)(C)[C@H]2[C@H](CCn3cc(CCO)nn3)O[C@@]3(C(=O)N(Cc4cccc(N5C(=O)c6cccc7cccc5c67)c4)c4ccccc43)[C@@H]2C)cc1 | 0.979 (inactive) | 0.697 | -2.55 | -2.56 (inactive) | -0.854 (inactive) | 0.0226 (inactive)
CCCCCCC#C[Si](O[C@H](c1ccccc1)c1cn(Cc2cccc(Cl)c2)nn1)(C(C)C)C(C)C | -0.301 (inactive) | 0.0372 | -0.464 | 1.16 (inactive) | -0.195 (inactive) | -0.272 (inactive)
C=CCNC(=O)[C@H]1[C@@H]2C(=O)O[C@@H](c3ccccc3)[C@@H](c3ccccc3)N2[C@@H](c2ccc(O)cc2)[C@]12C(=O)N(C(=O)OCCOC)c1ccc(C#CC3(O)CCCCCC3)cc12 | 1.44 (inactive) | 0.842 | 0.351 | -2.42 (inactive) | -0.213 (inactive) | 0.382 (inactive)
C[N+](C)(C)CCCC[C@@H]1NC(=O)[C@@H]2C[C@H](C(=O)O)[C@H](c3cccc(OCCO)c3)N2C1=O | 1.36 (inactive) | 0.246 | -0.0179 | -3.69 (inactive) | 0.153 (inactive) | 0.16 (inactive)
OCCCC1=CC(c2cccs2)N(Cc2cccc(OC(F)(F)F)c2)CC1 (stereo unspecified) | -0.512 (inactive) | 0.754 | -0.717 | -2.9 (inactive) | 0.439 (inactive) | 0.513 (inactive)
COc1ccc([Si](C)(C)[C@@H]2[C@@H](CCO)O[C@]3(C(=O)N(Cc4cccc(N5C(=O)COc6ccccc65)c4)c4ccccc43)[C@H]2C)cc1 | -0.417 (inactive) | 0.763 | -2.78 | -1.01 (inactive) | -1.02 (inactive) | -1.18 (inactive)
Cc1ccc(S[C@]2(C(=O)NCC(C)C)CC(=O)N(C3CCCCC3)[C@@H]2c2ccc(CO)cc2I)cc1 | 1.4 (inactive) | 0.254 | -1.82 | -3.86 (inactive) | 0.263 (inactive) | 0.746 (inactive)
CCCCC=C[C@@H](NC(=O)CCc1ccccc1)c1ccccc1 | 0.286 (inactive) | 0.518 | -0.425 | -0.0682 (inactive) | -0.522 (inactive) | -0.805 (inactive)
COCCOC(=O)N1C(=O)[C@@]2(c3cc(C#Cc4ccc(OC)cc4)ccc31)[C@H](C(N)=O)[C@H]1C(=O)O[C@H](c3ccccc3)[C@H](c3ccccc3)N1[C@@H]2c1ccc(OCCO)cc1 | 0.283 (inactive) | 0.721 | -2.35 | -1.11 (inactive) | 0.0311 (inactive) | 0.239 (inactive)
Cc1cc(C)c(C(O)C2C=CC3C(=O)N(c4ccccc4)C(=O)C3N2Nc2ccc([N+](=O)[O-])cc2)c(C)c1 (stereo unspecified) | 0.756 (inactive) | 0.783 | -0.569 | -1.86 (inactive) | 0.487 (inactive) | 0.596 (inactive)
COc1ccc([Si](C)(C)[C@@H]2[C@@H](CC(=O)N(CCO)Cc3ccccc3)O[C@]3(C(=O)N(Cc4ccc(N5CCOC5=O)cc4)c4ccccc43)[C@H]2C)cc1 | 2.73 (inactive) | 0.666 | -0.352 | -1.34 (inactive) | -0.269 (inactive) | 0.0764 (inactive)
COc1ccc([Si](C)(C)[C@@H]2[C@@H](CCO)O[C@]3(C(=O)N(Cc4ccc(N5C(=O)c6ccccc6Oc6ccccc65)cc4)c4ccccc43)[C@H]2C)cc1 | 0.89 (inactive) | 0.294 | -2.77 | -1.06 (inactive) | -0.42 (inactive) | -0.394 (inactive)
C[N+](C)(C)CCCC[C@@H]1NC(=O)[C@H]2C[C@@H](C(=O)NCCCCCCN)[C@@H](c3cccc(OCCO)c3)N2C1=O | 1.25 (inactive) | 0.527 | -0.997 | -2.38 (inactive) | -0.699 (inactive) | -0.146 (inactive)
CCCNC(=O)[C@@H]1c2ccccc2C(=O)N(CC23CC4CC(CC(C4)C2)C3)[C@H]1c1ccc(CO)cc1 | 1.67 (inactive) | 0.773 | -2.3 | -4.87 (inactive) | 0.118 (inactive) | 0.0519 (inactive)
C/C=C/[C@@H](CCn1cc([C@H](O)c2ccccc2)nn1)[Si](C)(C)c1ccc(OC)cc1 | 0.895 (inactive) | 0.778 | -0.689 | -6.33 (inactive) | 0.546 (inactive) | -0.159 (inactive)
Cc1ccc(-c2cccc(=O)o2)cc1 | -0.0449 (inactive) | -0.776 | 0.842 | -1.28 (inactive) | 0.45 (inactive) | -0.203 (inactive)
CCN(CC)c1ccc(N2CC=CC34O[C@@H]5/C=C\CCCOC(=O)C5[C@H]3C(=O)N(CCCCCCO)[C@@H]4C2=O)cc1 (stereo partly specified) | 1.51 (inactive) | 0.897 | -0.789 | -5.09 (inactive) | -0.0771 (inactive) | 1.02 (inactive)
